# Bioassay records as filed in PubChem BioAssay.
# Shown are actives, neighbours in structure and some others; about 3.6% of the full set was active somewhere.
# PHOSPHO1 inh – blocks human PHOSPHO1 phosphatase activity; inhibition, % at 13.3 µM; recombinant PHOSPHO1, absorbance phosphatase assay; 290,000 compounds, 1.1% hits; in the data active = inhibition above about 60%
# esBAF inh – inhibitors of esBAF chromatin remodeling in mouse ES cells; Bmi1-luciferase knock-in reporter, 24 h; 100% = twice the neutral-well signal; reporter increase, % at 12.5 µM; 350,000 compounds, 2% hits; AID 602393; in the data active = activation above about 40%;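 note: 0% = median of the plate's neutral control wells and 100% = double that signal; a rise in the Bmi1 reporter signal indicates esBAF inhibition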
# A3A deaminase – blocks human APOBEC3A ssDNA deamination | P31941 | recombinant A3A, FAM/TAMRA ssDNA deamination fluorescence | inhibition, % at 20 µM | 330,000 compounds, 0.41% hits | AID 493011;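 active = at least 40% inhibition at 20 µM here, with at most 30% in a related deaminase screen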;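 note: plate controls were A3A with DMSO for no effect and wells lacking A3A enzyme for full effect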
# Target sequence (P31941 whole entry, looked up): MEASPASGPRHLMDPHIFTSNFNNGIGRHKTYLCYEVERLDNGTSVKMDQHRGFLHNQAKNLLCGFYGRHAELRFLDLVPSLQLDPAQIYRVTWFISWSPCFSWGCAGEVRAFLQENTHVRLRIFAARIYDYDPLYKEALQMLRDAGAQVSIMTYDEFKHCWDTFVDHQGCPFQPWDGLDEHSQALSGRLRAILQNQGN
# APOBEC3G inh – APOBEC3G (human) deaminase inhibition | inhibition, % at 20 µM | 330,000 compounds, 0.28% hits | recombinant A3G, ssDNA deamination FAM/TAMRA fluorescence | Q9HC16;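 active = inhibition of at least 40% at 20 µM, with no more than 30% in the related APOBEC3A deaminase screen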;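 note: plate controls were DMSO wells with A3G for no effect and wells lacking A3G enzyme for full effect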
# Target sequence (Q9HC16 whole entry, looked up): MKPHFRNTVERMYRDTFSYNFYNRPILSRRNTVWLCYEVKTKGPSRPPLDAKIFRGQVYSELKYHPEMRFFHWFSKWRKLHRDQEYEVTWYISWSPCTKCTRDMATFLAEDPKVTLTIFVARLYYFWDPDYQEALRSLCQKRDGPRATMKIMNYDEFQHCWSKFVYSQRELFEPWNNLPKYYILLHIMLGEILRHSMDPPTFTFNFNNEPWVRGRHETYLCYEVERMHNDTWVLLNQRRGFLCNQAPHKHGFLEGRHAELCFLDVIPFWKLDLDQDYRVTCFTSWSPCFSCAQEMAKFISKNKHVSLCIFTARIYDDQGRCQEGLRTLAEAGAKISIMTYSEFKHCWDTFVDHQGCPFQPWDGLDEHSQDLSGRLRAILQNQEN
# Wnt bcat act – Wnt/beta-catenin pathway activation | activation, % at 9.35 µM | Wnt/beta-catenin reporter cell assay, activator, plate reader | 300,000 compounds, 1.2% hits; in the data active = activation above about 30%, passing the limit was not always enough;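 note: 0% = neutral control wells and 100% = positive control wells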
# MITF TRPM1 HTS – MITF TRPM1 promoter activation in melanoma cells; SK-MEL-5 TRPM1-promoter luciferase, 24 h; % of positive control, neutral wells = 0; activation, % at 12.5 µM; 300,000 compounds, 0.75% hits;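 active = mean activation of at least 80% with every replicate also reaching 80%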;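 note: 0% = neutral control wells and 100% = parthenolide positive control wells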
# A3A conf – APOBEC3A (human) deaminase inhibition, confirmed; AID 493151; recombinant A3A, ssDNA deaminase UDG fluorescence assay; 1,400 compounds, 63% hits; inhibition, % at 20 µM; shares compounds with A3A deaminase;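 active = inhibition reaching a set limit, 80% of the first screen's cutoff, at 20 µM in any replicate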;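 note: plate controls were DMSO wells with A3A for no effect and wells lacking A3A enzyme for full effect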
# UDG A3A counter – counter-screen for APOBEC3A inhibitors: UDG; 1,000 tested, under 10 active; shares compounds with A3A deaminase; inhibition, % at 20 µM; UDG counterscreen, FAM/TAMRA uracil oligo fluorescence; call rule not given here
# * hit, by the source's call; ? = inconclusive; . = not tested or not shown.
SMILES,PHOSPHO1 inh,esBAF inh,A3A deaminase,APOBEC3G inh,Wnt bcat act,MITF TRPM1 HTS,A3A conf,UDG A3A counter
O=C(CSc1nnc(-c2ccncc2)n1-c1ccccc1)N1CCN(c2ccc(Cl)cc2)CC1,93.2*,-3.6,43.7*,15.2,-3.1,.,65.4*,0.2
C[n+]1cccc(C2C(C#N)=C(N)Oc3c2ccc2ccccc32)c1 (stereo not drawn),-53.2,.,41.0*,15.3,2.7,.,30.6*,-1.4
O=C(CSc1nc2sccc2c(=O)[nH]1)N1CCN(c2ccccc2)CC1,27.6,-8.1,87.2*,15.1,-0.3,-0.7,53.2*,-2.1
CN(CC(=O)Nc1cccc(F)c1)C(=O)c1ccc2c(c1)OCCO2,.,39.4,40.3*,4.1,4.4,36.3,2.3,.
O=C(Nc1ccc(N2CCOCC2)c(Cl)c1)c1ccc2c(c1)OCCO2,8.0,35.4,3.9,-2.1,0.6,21.6,.,.
C[n+]1ccccc1Nc1cc([N+](=O)[O-])ccc1N,-18.6,-11.3,63.4*,18.9,-0.8,.,70.2*,-0.8
COc1cccc(S(=O)(=O)Nc2ccc3c(c2)OC[C@H](C)N(Cc2ccccc2F)C[C@H](C)[C@H](OC)CN(C)C3=O)c1,.,17.3,.,.,.,.,.,.
C[C@@H]1CN([C@H](C)CO)C(=O)c2cc(NC(=O)Nc3ccccc3)ccc2O[C@@H](C)CCCCO[C@@H]1CN(C)Cc1ccccc1,.,2.7,.,.,.,.,.,.
Brc1ccccc1-n1nnc(-c2cccnc2)n1,30.4,?,0.5,3.1,23.6,?,.,.
COc1ccc2oc(C(=O)OCC(=O)Nc3cccc(S(=O)(=O)N4CCOCC4)c3)c(C)c2c1,.,0.9,43.5*,-1.7,-6.5,2.5,14.8,2.0
CC(C)NC(=O)N(C)C[C@@H]1Oc2cc(-c3cccnc3)ccc2S(=O)(=O)N([C@H](C)CO)C[C@@H]1C,.,5.7,.,.,.,.,.,.
COc1ccc2nc(NC(=O)c3ccc(-c4cccc([N+](=O)[O-])c4)o3)sc2c1,-6.2,.,52.5*,14.3,.,.,32.1*,.
Cc1noc(C)c1NC(=O)N(C)C[C@@H]1Oc2ccc(NC(=O)CCC(F)(F)F)cc2C(=O)N([C@H](C)CO)C[C@H]1C,.,0.9,.,.,.,.,.,.
O=C(O)c1cc(Cl)c2c(c1)OCO2,10.0,.,42.8*,8.1,0.7,-7.9,27.1,.
C[C@@H]1CN([C@@H](C)CO)S(=O)(=O)c2ccc(-c3ccncc3)cc2O[C@@H]1CN(C)C(=O)C1CCCCC1,.,20.8,.,.,.,.,.,.
O=C(NCc1cccc(Cl)c1)c1ccc2c(c1)OCCO2,13.9,39.6,-3.9,-4.8,2.8,7.0,.,.
COc1ccccc1Nc1nc(-c2sc(NC(=O)c3ccccc3)nc2C)cs1,50.0,15.9,-0.4,-2.6,1.5,3.3,.,.
CN(C)S(=O)(=O)c1cccc(-c2csc(N/N=C/c3ccco3)n2)c1,1.8,28.1,-4.3,-4.5,4.2,28.8,.,.
O=C1CN=C(Nc2ccccc2Cl)N1Cc1ccc2c(c1)OCO2,-3.5,-1.0,96.0*,-1.2,0.6,.,-5.6,8.7
Cc1cc2nn(-c3ccc(F)cc3)nc2cc1N,14.9,-13.1,-2.7,2.2,19.3,.,.,.
COc1ccc(C(C)=O)cc1OCc1ccccc1,.,-0.3,.,.,0.0,.,.,.
COc1ccc(Cc2nc(-c3cccnc3)no2)cc1OC,-18.3,.,-1.5,-7.0,1.1,.,.,.
CN(C)c1cc[n+](CC(=O)Nc2ccc(OC(F)F)cc2)cc1,12.1,-3.9,48.3*,11.1,-0.1,-39.7,65.2*,-2.5
COc1cc(C(=O)Nc2scc(-c3ccc(Br)cc3)c2C(=O)O)cc(OC)c1OC,.,-2.0,0.9,-0.1,2.3,-5.7,.,.
C[C@H]1CN([C@@H](C)CO)C(=O)Cc2cc(N(C)C)ccc2O[C@H]1CN(C)S(=O)(=O)c1cccs1,.,-1.7,.,.,.,.,.,.
SMILES,PHOSPHO1 inh,esBAF inh,A3A deaminase,APOBEC3G inh,Wnt bcat act,MITF TRPM1 HTS,A3A conf,UDG A3A counter
O=C(O)C[C@@H]1C[C@H]2c3cc(NC(=O)Nc4ccccc4F)ccc3O[C@H]2[C@@H](CO)O1,.,0.9,.,.,.,.,.,.
CCC(=O)N(C)C[C@@H]1Oc2ncc(C#C[C@@H](C)O)cc2C(=O)N([C@@H](C)CO)C[C@@H]1C,.,2.7,.,.,.,.,.,.
Cc1ccc(N=Nc2c(N)nn3c(N)c(C#N)c(C)nc23)cc1,19.9,-6.6,2.1,-7.9,0.2,-39.3,.,.
O=c1[nH]ncc2c3ccccc3n(Cc3ccccc3F)c12,31.7,-14.5,43.5*,-7.5,.,-10.3,-6.3,1.2
C[C@H](CO)N1C[C@H](C)[C@@H](CN(C)S(C)(=O)=O)Oc2ccc(NC(=O)CCC(F)(F)F)cc2CC1=O,.,-0.6,.,.,.,.,.,.
CCC(C)N(C(=O)c1csnn1)C(C(=O)NC(C)(C)C)c1ccccc1 (stereo not drawn),5.9,-3.8,61.6*,-4.5,1.6,4.7,-9.1,-0.1
COc1ccccc1CNS(=O)(=O)c1cc(CN2C(=O)c3cccnc3C2=O)ccc1OC,27.3,-5.8,4.7,4.4,0.9,4.1,.,.
O=C(c1cccnc1)N1CCN(c2ccc(Cl)cc2)CC1,-1.0,0.6,47.7*,-6.0,.,1.9,-4.2,-1.6
COC(=O)C1=C(C)N(Cc2ccccc2)C(=NCC(C)C)N[C@H]1c1cccc(C(F)(F)F)c1,.,2.6,48.5*,16.0,.,-95.4,74.8*,2.8
O=c1nc2n(c3ccccc13)Cc1ccccc1-2,6.2,.,.,.,.,.,.,.
O=C(Nc1ccc(CN2CCOCC2)cc1)c1ccc(F)cc1,9.2,16.1,-1.4,3.5,11.5,66.1,.,.
Cn1cccc2[nH]c(=O)nc1-2,21.0,2.4,77.6*,10.6,0.6,5.3,20.4,.
CC(C(=O)Nc1ccc2c(c1)OCCO2)n1nnc(-c2ccccc2)n1 (stereo not drawn),5.8,.,-1.9,-3.7,-6.1,12.8,.,.
Cc1nnc(SCC(=O)N2N=C(c3ccc(Cl)cc3)CC2c2ccco2)[nH]c1=O (stereo not drawn),2.0,.,49.6*,13.1,1.9,0.4,10.2*,-1.6
CN1CCN(S(=O)(=O)c2cccc(C(=O)Nc3cc(Cl)ccc3N3CCOCC3)c2)CC1,.,-1.3,51.5*,7.7,-3.4,13.3,31.3*,2.6
CCOc1c(C=C(C#N)C#N)c2ccccc2n1CC,0.6,.,41.8*,-0.6,0.5,-0.6,-7.3,-3.6
O=C(COc1cccc(C(F)(F)F)c1)NCC(c1ccco1)N1CCCC1 (stereo not drawn),.,-5.9,46.3*,2.2,-4.2,0.3,3.4,.
COc1ccc(CCN2C(=O)CC(Sc3ncccc3C(=O)O)C2=O)cc1OC (stereo not drawn),-27.4,-6.8,98.0*,-3.6,.,-0.8,-5.4,1.8
COc1ccc(N(CC(=O)N2CCc3ccccc3C2)S(C)(=O)=O)cc1Cl,-1.3,-12.3,47.2*,6.1,-0.1,5.7,12.5,.
